Assay outcomes (PubChem)
Most compounds without a hit are left out; they make up all but 21% or so of the library.
Pf growth 96h: P. falciparum growth inhibition at 96 hours; P. falciparum luciferase reporter growth, 96 h; Potency, µM (doses to about 28.7 µM), hits mostly inhibitors; 6.9% of 320,000 active
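Two-generation exposure (96 h) targets delayed-death phenotype. Reporter parasites carrying integrated firefly luciferase, in red cells at 2% hematocrit and 0.05% parasitemia final, kept at 37 C, 5% CO2; luminescence loss indicates inhibition.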
NS1 inh: blocks influenza NS1 protein function; Potency, µM (top dose mostly 46.1 µM); 0.4% of 270,000 active; calls by dose curve; also: actives are rising curves; nearly all actives have a fitted effect of over 50% in size
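Read-out: OD600 growth recovery of NS1-expressing budding yeast. Cells grown overnight at 30C in -URA glucose medium, washed, resuspended and diluted 1:100 in 2% galactose assay medium, pH 6.0. Same strain lacking NS1 served as positive control.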
CHX counter: counter-screen hit for Shiga toxin inhibitors, cycloheximide; cell reporter, cycloheximide protein synthesis inhibition counterscreen; max response, %; 12% of 300,000 active; in the data active = max response mostly above about 13%, no sharp cut-off; inactive = mostly below about 14%; also: read at 38.3 µM for the half of the compounds with a filed dose
Shiga toxin inh: Shiga toxin inhibition. inhibition, % at 38.7 µM. 9.2% of 290,000 active. Vero cells, Shiga toxin protein synthesis inhibition reporter; in the data active = inhibition mostly above about 28%, no sharp cut-off; inactive = mostly below about 43%
Pf growth 48h: inhibits P. falciparum growth in the first generation, 48 h; P. falciparum luciferase growth in erythrocytes, 48 h; Potency, µM (titrated, usually from 28.7 µM), most hits filed as inhibitors; 5.9% of 310,000 active
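First compound was added to culture medium, then infected red cells at 0.1% parasitemia and 2% hematocrit (final). After incubation at 37 C under 5% CO2, luciferase detection reagent was dispensed and light output recorded.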
Large screens that a line does not name were inactive. Unless noted, calls follow the shape of the dose curve; as a rule, active = well fitted inhibition curve with a large enough effect; inconclusive = small, poorly fitted or top-dose-only effect, or another doubt; inactive = no such curve, though single readings can be large or run the other way.

Cc1ccc(C(=O)COC(=O)c2cn3ccccc3n2)cc1	CHX counter 42
COc1ccc(OCC(=O)OCC(=O)NCC2CCCCC2)cc1	none (no result: NS1 inh, CHX counter, Shiga toxin inh)
COc1cccc(CC(NC(C)=O)C(=O)NC2CCN(c3c4c(nc5ncnn35)CCC4)CC2)c1 (stereo unspecified)	none (no result: Pf growth 96h, CHX counter, Shiga toxin inh, Pf growth 48h)
Cc1cc(/C=N/NC(=O)c2cccc(F)c2)c(C)n1-c1ccccc1	Pf growth 96h inconclusive (no result: NS1 inh)
C[C@H](NC(=O)c1nc[nH]c1C(=O)NCCCCCN)C(=O)OCc1ccccc1	none (no result: NS1 inh, CHX counter, Shiga toxin inh)
Cc1ccc(CNc2nc3ccccc3n2C)o1	CHX counter 54, Shiga toxin inh 51
O=C(NCc1ccccc1)c1csc2c1CCCCC2	none (no result: Pf growth 96h, Pf growth 48h)
O=[N+]([O-])c1cccc(/C=N/Nc2nccnc2Cl)c1	CHX counter 42, Shiga toxin inh 77
Cc1cccc(C2Nc3ccccc3C(=O)N2CCc2ccccc2)n1 (stereo unspecified)	none
c1ccc(CCNc2nc(-c3cccnc3)cs2)cc1	Pf growth 96h inconclusive, CHX counter 62, Shiga toxin inh 40, Pf growth 48h inconclusive
CC(C)OC(=O)c1cc2c(=O)[nH]c(C(Cl)(Cl)Cl)nc2o1	Pf growth 48h inconclusive (no result: NS1 inh)
CSc1ccc(CCNC(=O)c2cc(C)nn2-c2ccccc2)cc1	none
O=C(CSc1nnc2sc3ccccc3n12)NCc1ccco1	none (no result: Pf growth 96h)
CC(C)C(=O)NC(=S)Nc1ccc(S(=O)(=O)N(C)Cc2ccccc2)cc1	Pf growth 96h inconclusive, Pf growth 48h inconclusive
COC(=O)c1sc2cc(C(F)(F)F)cnc2c1-c1ccccc1	Pf growth 48h inconclusive
Cn1cccc1CC(=O)N/N=C/C=C/c1ccccc1	CHX counter 24.7, Shiga toxin inh 82.4
c1cncc(-c2nnc(-c3cccs3)o2)c1	Pf growth 96h inconclusive, CHX counter 20
COc1ccc(-c2cc(C(=O)N/N=C/c3ccc4c(c3)OCO4)c3ccccc3n2)c(OC)c1	Pf growth 96h inconclusive, Pf growth 48h inconclusive
CCOC(=O)N1CCN(C(=O)c2cn(CC)c3ccc(S(=O)(=O)N4CCOCC4)cc3c2=O)CC1	Pf growth 96h 4.7µM
CCOC(=O)c1cnc(SCc2ccc(C)cc2)nc1N	Pf growth 96h 0.0522µM, CHX counter 32.9, Shiga toxin inh 106.5
Cc1cc(C)n(-c2nc(-n3nc(C)cc3C)c3c4c(sc3n2)COC(C)(C)C4)n1	Pf growth 96h 1µM, Pf growth 48h inconclusive
Cc1cc(C)cc(N2C(=O)c3nccnc3C2=O)c1	Pf growth 96h 12µM
NC[C@H]1O[C@@H](n2cnc3c(=O)[nH]c(N)nc32)[C@@H](O)[C@@H]1O	none (no result: Pf growth 96h, CHX counter, Shiga toxin inh, Pf growth 48h)
O=c1c2ccccc2cnn1Cc1n[nH]c(=S)n1-c1ccccc1	none
CCCc1cc(=O)[nH]c(Nc2ccc(OC)c(Cl)c2)n1	none
CC(C)CCCC(C)CCCC(C)CCCCC(C)CCCC(C)CCCC(C)C (stereo unspecified)	none (no result: NS1 inh, CHX counter, Shiga toxin inh)
CCOC(=O)Cn1c(=NC(=O)C(C)C)sc2c(C)cc(C)cc21	Pf growth 96h inconclusive, Pf growth 48h 1.9µM
CCOC(=O)c1csc(NC(=O)C2CCCCC2)n1	CHX counter 26, Shiga toxin inh 59
CCCc1cc(C(=O)NCc2cccs2)no1	Pf growth 96h inconclusive, CHX counter 35 (no result: Pf growth 48h)
Cc1ccccc1NCc1ccc(O)c2ncccc12	Pf growth 48h inconclusive
Cc1oc(-c2ccccc2Cl)nc1CS(=O)CC(=O)NCc1cccs1 (stereo unspecified)	none (no result: Pf growth 48h)
S=c1[nH]nc(C2CCCCC2)o1	none (no result: NS1 inh)
COC(=O)c1cc2oc(C)cc2n1CC(=O)N1CCCc2ccccc21	Pf growth 96h 6.57µM, Pf growth 48h inconclusive
CCCCSc1nc(C)c(C(C)=O)cc1C#N	CHX counter 31.7, Shiga toxin inh 78.8
Cc1cc(OCCN2CCCCCC2)ccc1[N+](=O)[O-]	none
COc1ccc(C(=O)NCC2OCCc3ccccc32)cc1 (stereo unspecified)	none
COc1c(Cl)cccc1NC(=O)c1c(NC(=O)Cc2ccccc2)sc2c1CCCC2	none (no result: Pf growth 96h, NS1 inh, Pf growth 48h)
Cc1cc(C)cc(COc2ccc3c(C)c(CC(=O)O)c(=O)oc3c2C)c1	none (no result: Pf growth 48h)
O=C(Oc1cc(=O)oc2c1c(=O)n1c3c(cccc23)CC1)c1ccc(F)cc1	none
CC(=O)Nc1ccc(S(=O)(=O)N2CCC(C(N)=O)(N3CCCCC3)CC2)cc1	none
COc1ccccc1OC(=O)c1ccc(SC)cc1OC	CHX counter 14 (no result: Pf growth 96h)
O=C(Nc1cc(F)cc(F)c1)c1ccc(NCCCN2CCCCCC2)c([N+](=O)[O-])c1	Pf growth 96h inconclusive, Pf growth 48h inconclusive (no result: NS1 inh)
O=C(NCc1ccccc1)Nc1cccn(Cc2ccc(Cl)cc2)c1=O	none
